Measurements: publication PMC4336329 (PLoS ONE, 2015)
About 2,200 (0.71%) of roughly 310,000 compounds showed an effect of 50% or more. Effects have a minus sign here. The full list was thinned out, with strong results kept by preference.

Molecular target: human ether-à-go-go-related gene (hERG) potassium channel (human, UniProt Q12809)
Experiment: primary screen, population patch clamp on CHO cells stably expressing hERG; higher = less effect of the substance

Sequence of human ether-à-go-go-related gene (hERG) potassium channel (Q12809 whole entry, looked up): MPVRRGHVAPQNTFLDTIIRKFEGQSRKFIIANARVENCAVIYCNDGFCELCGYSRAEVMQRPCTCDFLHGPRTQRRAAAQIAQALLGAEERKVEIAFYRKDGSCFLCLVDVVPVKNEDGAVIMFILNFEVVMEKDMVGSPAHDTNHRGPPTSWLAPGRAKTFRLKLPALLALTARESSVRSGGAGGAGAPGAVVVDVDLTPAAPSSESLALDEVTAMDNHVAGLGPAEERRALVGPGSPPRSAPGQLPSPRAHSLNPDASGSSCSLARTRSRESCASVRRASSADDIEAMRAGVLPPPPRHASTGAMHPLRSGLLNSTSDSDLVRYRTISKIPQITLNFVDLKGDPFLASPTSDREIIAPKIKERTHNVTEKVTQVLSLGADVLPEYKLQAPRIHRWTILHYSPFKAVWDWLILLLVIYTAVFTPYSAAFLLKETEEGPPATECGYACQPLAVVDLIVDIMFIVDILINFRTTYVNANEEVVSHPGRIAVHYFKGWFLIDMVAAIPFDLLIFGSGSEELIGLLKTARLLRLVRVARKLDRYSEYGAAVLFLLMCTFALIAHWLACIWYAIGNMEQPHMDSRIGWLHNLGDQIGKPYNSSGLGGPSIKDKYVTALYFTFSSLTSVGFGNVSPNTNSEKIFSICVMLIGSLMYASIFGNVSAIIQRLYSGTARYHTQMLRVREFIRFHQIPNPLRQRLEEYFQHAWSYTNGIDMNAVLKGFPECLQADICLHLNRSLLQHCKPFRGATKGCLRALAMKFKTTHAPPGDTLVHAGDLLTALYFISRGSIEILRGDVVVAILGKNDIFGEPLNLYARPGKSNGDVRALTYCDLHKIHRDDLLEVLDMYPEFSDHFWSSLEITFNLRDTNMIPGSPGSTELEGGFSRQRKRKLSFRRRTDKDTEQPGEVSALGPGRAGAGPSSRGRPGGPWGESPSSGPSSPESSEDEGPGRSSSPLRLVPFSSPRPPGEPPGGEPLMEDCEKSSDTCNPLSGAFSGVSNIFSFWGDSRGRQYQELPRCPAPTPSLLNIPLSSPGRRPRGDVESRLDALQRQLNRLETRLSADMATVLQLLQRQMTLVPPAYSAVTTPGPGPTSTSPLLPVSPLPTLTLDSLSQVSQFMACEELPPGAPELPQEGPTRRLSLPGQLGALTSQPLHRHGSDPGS

Structure (SMILES) | hERG current change (%, negative = inhibition) at 1uM [%]
Cc1ccc2c(CN3CCOCC3)cc(=O)oc2c1 | -6.01
Cc1ccc2oc(C(=O)N3CCN(C)C[C@@H]3C(C)C)c(C)c2c1 | 9.07
CCCCNc1ccccc1C(=O)OCC(=O)Nc1ccc(S(N)(=O)=O)cc1 | 0.586
CCOC(=O)c1sc2nc[nH]c(=O)c2c1C | 12.6
O=C(c1sc2cc([N+](=O)[O-])ccc2c1Cl)N1CCOCC1 | 0.235
CC(=O)Nc1cccc(NC(=O)CSc2nccn2Cc2ccccc2)c1 | 14.4
CCc1nnc(NC(=O)C2CCCN2C(=O)Nc2ccc(C)cc2)s1 (stereo not drawn) | 8.89
CCc1oc(C(=O)O)cc1COC | -4.45
CCn1c(SCC(=O)Nc2nc(C)c(C)s2)nnc1-c1ccco1 | -11.2
CCc1ccc(CN(C)C(=O)C2CCC(=O)N(CCc3ccc(OC)cc3)C2)nc1 (stereo not drawn) | -57.9
O=C(COc1ccc(-n2ccnc2)cc1)Nc1cccc(F)c1 | -13
COc1ccc(/C=N/NC(=O)C2c3ccccc3Oc3ccccc32)c(OC)c1 | 11.6
CCOC(=O)CSc1cn2c(n1)CCC2 | 14.5
O=[N+]([O-])c1ccc(CN2CCC(Cc3ccccc3)CC2)cc1 | -9.62
O=C(CN1CCN(Cc2ccc3c(c2)OCO3)CC1)Nc1ccc(N2CCOCC2)cc1 | 8.8
CN(C)CCCN(C(=O)c1ccco1)c1nc2ccc(F)cc2s1.Cl | -37.4
CC(=O)Nc1ccc(Nc2c3c4c(cccc4n(C)c2=O)C(=O)c2ccccc2-3)cc1 | 10.6
COc1ccccc1NC(=O)CN1CCN(CC(=O)Nc2ccc3c(c2)OCCO3)CC1 | -10.6
CS(=O)(=O)Cc1cccc(C(=O)NC2CCSc3ccccc32)c1 (stereo not drawn) | 16.3
COc1ccc(C2NC(=O)c3ccccc3O2)cc1OC (stereo not drawn) | 8.88
O=C1OC(Nc2ccc(Cl)cn2)c2ccccc21 (stereo not drawn) | 2.2

Structure (SMILES) | hERG current change (%, negative = inhibition) at 1uM [%]
CO/N=C/c1ccc(N2CCN(C(=O)c3ccc(Cl)cc3Cl)CC2)c([N+](=O)[O-])c1 | -18.5
Cc1nonc1NC(=O)CSc1nnc(-c2ccoc2C)n1-c1cccc(Cl)c1 | -58.8
CCOc1ccc2oc(C(=O)NCc3ccccc3CN3CCCC3)c(C)c2c1 | -12.2
Br.CCn1c2c(c(=N)c3c1CCC3)CCC2 | 6.51
C[C@]1(C(=O)NCCc2c[nH]c3ccccc23)C=C[C@@H](Cc2ccccc2)N1C(=O)c1ccccc1 | 7.98
CN1CCN(C(c2ccc(C(F)(F)F)cc2)c2ccc3cccnc3c2O)CC1 (stereo not drawn) | 7.36
Cc1oc(-c2cccc(Cl)c2)nc1CN1CCC(C(=O)NCc2ccco2)CC1 | -70.4
CCn1c(Cc2cccs2)nnc1SCC(=O)c1ccc(C)cc1 | 5.59
CCCNCc1cc(Br)ccc1OCC(=O)NCCc1ccccc1 | -10.7
CC(=O)NC1CC2CCCC(C1)N2Cc1ccc(C)cc1 (stereo not drawn) | -10.4
Cc1cccn2c(=O)c3cc(C(=O)NCc4ccc(F)cc4)c(=N)n(CC4CCCO4)c3nc12 (stereo not drawn) | -81.8
O=C(c1ccc(O)cc1)c1ccc(Cl)cc1 | -3.35
Cn1c(-c2cccc([N+](=O)[O-])c2)cnc1NCc1ccc(C#N)cc1.O=C(O)C(=O)O | -56.4
COc1ccc(CNS(=O)(=O)c2c(C(=O)N3CCCCCC3)c(C)n(C)c2C)cc1 | 10.5
C#CCSc1nc(N)c2c(n1)OC(N)=C(C#N)C2c1cccnc1 (stereo not drawn) | 4.59
Cc1cc(NCCN2CCOCC2)c2ccc3ccccc3c2n1 | -58.3
CCn1c(/C=C/N(C(C)=O)c2ccccc2)[n+](CCCS(=O)(=O)[O-])c2cc(Cl)c(Cl)cc21 | 10.6
CCc1nnc(N2C(=N)SCC2=O)s1 | 4.71
O=C1C=C(NCc2ccc3c(c2)OCO3)CC(c2ccccc2)C1 (stereo not drawn) | -81.9
Cc1ccc(C(=O)NCC(=O)N2CCCCCCC2)cc1 | 20.7
Cl.Clc1ccc(CN2C3=NCCCN3c3ccccc32)cc1 | -54.3

Structure (SMILES) | hERG current change (%, negative = inhibition) at 1uM [%]
COc1cc2ncc(C(=O)c3ccccc3)c(N3CCN(Cc4ccccc4)CC3)c2cc1OC | 8.52
NNC(=O)c1cncn1-c1ccc(F)cc1 | 12.3
CCC(=O)Nc1ccc2c(c1)nc(CCN1CCC(C)CC1)n2C | 12.3
C#CCn1c(=NC(=O)c2ccc(Cl)s2)sc2cccc(OC)c21 | 14.9
O=S(=O)(Nc1ccc(N2CCOCC2)cc1)c1cc(Cl)ccc1Cl | 7.82
CN(C)CCNC(=O)/C(=C/c1ccc(-c2cccc(Cl)c2)o1)NC(=O)c1ccccc1 | -31.4
COc1ccc(/C=C(\NC(=O)c2ccc(C)cc2)C(=O)NCCCn2ccnc2)cc1OC | 12.1
CC1(C)C([N+](=O)[O-])C(c2ccc(O)cc2)NC(c2ccc(O)cc2)C1[N+](=O)[O-] (stereo not drawn) | 10.3
COCCSc1nnc(NC(=O)C2CC(=O)N(C3CCCC3)C2)s1 (stereo not drawn) | 16
COCCNC(=S)Nc1ccc2nc(N3CCCC3)cc(C)c2c1 | -50.5
O=C1C2CCCN2C(=O)N1CCCCN1CCN(c2ccc(F)cc2)CC1 (stereo not drawn) | -10
O=C(CN1CCN(C(=O)c2cncn2-c2ccccc2)CC1)Nc1ccccc1Cl | -83.4
COC(=O)[C@H](C)NC(=O)Nc1ccc(C)c(C)c1 | 15.2
C/C(=N\NC(=O)COc1c(C)cccc1C)c1cccs1 | 8.57
Clc1ccc2[nH]c3c(NCCN4CCOCC4)ncnc3c2c1 | -2.76
COCCCNC(=O)c1cc2c(=O)n3cccc(C)c3nc2n(C(C)C)c1=N | -46.1
CCn1nc(NC(=O)COC)c2cc3cc(C)ccc3nc21 | 9.09
CC1CN(CCCOc2ccc([N+](=O)[O-])cc2)CC(C)O1.O=C(O)C(=O)O (stereo not drawn) | -59.6
Cc1ccc(Cn2ncc3c(NCCN(C)C)ncnc32)cc1 | 1.2
COCCCNS(=O)(=O)c1ccc2c(c1)OCCO2 | 5.7
O=C(O)c1ccc(NCc2ccc3c(c2)OCO3)cc1 | 10.6

Structure (SMILES) | hERG current change (%, negative = inhibition) at 1uM [%]
Cc1cc(NCCCN2CCOCC2)n2c(nc3ccccc32)c1C#N | -0.298
COc1ccc(OC)c(C(=O)CSc2nnc(Cc3cccs3)n2CCc2ccccc2)c1 | -6.84
NC(=O)c1ccccc1NC(=O)CN1CCCCCC1 | 13.4
CCO[C@@H]1OC(C(=O)N2CCN(C)CC2)=C[C@H](c2csc3ccccc23)[C@H]1CCCO | 0.669
O=C(CCCC(=O)N1CCN(c2ccc([N+](=O)[O-])cc2)CC1)c1ccccc1 | -66
Nc1nc(N2CCCCC2)nc(N2CCCCC2)n1 | -78.5
CCCCCn1c(=O)[nH]c2cc(C(=O)NCCN3CCOCC3)ccc2c1=O | 6.68
Cc1c(C(=O)N2CCN(CCc3ccccn3)CC2)oc2ccc(F)cc12 | -61.3
Cc1c(N=C/C=C2/N(C)c3ccccc3C2(C)C)c(=O)n(-c2ccccc2)n1C | -5.46
CC(C)CC(=O)Nc1nnc(S(=O)(=O)N(C)Cc2ccco2)s1 | 21
O=c1[nH]c(CN2CCOCC2)nc2cc(Cl)ccc12 | 4.78
CCCC(C)C(=O)OCC(=O)Nc1c(Br)cc(C)cc1Br (stereo not drawn) | 9.86
COCC1OS(=O)(=O)NC(CC(=O)SC(C)(C)C)C1C (stereo not drawn) | 9.98
CCc1ccccc1OCCCN1CCCC1.O=C(O)C(=O)O | 3.26
Cc1ccc(OCC(=O)Nc2ccc3c(c2)nc(CCN2CCC(C)CC2)n3C)cc1 | -53.3
Cc1cccnc1-n1c(C)nc2ccccc2c1=O | 7.55
COc1ccc2c3c(c(=O)oc2c1OCC(=O)O)CCCC3 | 23.8
CC1(C)C(=O)OC(c2c3ccccc3cc3ccccc23)C(C)(C)C1=O (stereo not drawn) | 0.485
